# Test results published in PubChem BioAssay.
# “And” between values parts separate entries of the source, which are not always exact repeats. Equal values may be shown once. The source made the active and inactive calls.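 The calls were made as follows, unless noted: active = z-score of at least 1.8 in each of two replicates, scored against plate mean and spread of sample wells; inactive = the rest.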
# How the values were obtained:
# [1] = P. berghei load reduction in hepatocytes – cell-based, HepG2, luciferase luminescence, HepG2 viability, primary screen (AID 624349; in the data active = parasite load remaining mostly below about 12%, no sharp cut-off; inactive = mostly above about 10%;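 also: 100% = mean of DMSO negative control wells on the same plate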); conditions: P. berghei liver stage in HepG2, luciferase luminescence, concentration not given here; parasite load remaining: stronger effect = lower value; viability: measured here: HepG2 viability without parasites
# [2] = Wnt pathway potentiators raising nuclear beta-catenin – imaging, WNT3A-conditioned medium, mouse C2C12, NPC library, primary screen (AID 1117326; in the data active = nuclear beta-catenin stimulation mostly above about 4.2%, no sharp cut-off; inactive = mostly below about 10%); conditions: stronger effect = higher value
# [3] = stimulators of insulin release from INS-1E, primary screen, cell-based, 5 mM glucose, NPC library (AID 1117329;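 active = compound raises insulin release from rat beta cells at 5 mM glucose, no numeric limit stated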); conditions: rat INS-1E insulin secretion, at 10 µM, stronger effect = higher value
# [4] = growth inhibition of GSK3B-pretreated HCT116 cells – cell-based, CellTiter-Glo, 0.2 to 20 µM (AID 1117336;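 active = compounds lowering colon cancer cell viability after pretreatment blocking the GSK3B kinase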); conditions: HCT116 viability after GSK3B inhibitor, at 20 µM, stronger effect = higher value
# [5] = inhibition of endothelial tube formation, primary screen, imaging, VEGF stimulated, CD31 staining, tube area, NPC library (AID 1117340;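 active = compound that reduces growth-factor-driven endothelial tube area in a mixed cell culture, no cutoff stated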); conditions: VEGF-stimulated ADSC/ECFC co-culture, at 10 µM, stronger effect = higher value
# [6] = GLP1 release stimulators, primary, NCI-H716, NPC library (AID 1117341;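 active = compound raises GLP1 secretion from the human gut endocrine cells, with no numeric limit stated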); conditions: NCI-H716 cells, at 10 µM, stronger effect = higher value
# [7] = HCT116 colon cancer cell growth inhibition, primary screen, CellTiter-Glo luminescence, NPC library (AID 1117342;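 active = compounds that lower survival of HCT116 colon cancer cells in the luminescence readout, no numeric limit stated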); conditions: at 20 µM (top of the series)
# [8] = reduced SW480 viability measured with CellTiter-Glo, NPC library, primary (AID 1117343;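 active = compounds that lower viability of the colon cancer cells in the luminescence readout, with no numeric limit stated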); conditions: CellTiter-Glo luminescence; at 20 µM (top of the series)
# [9] = NPC library primary testing for decreased DLD-1 cell viability via CellTiter-Glo (AID 1117346;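 active = compounds that lower survival of DLD-1 colon cancer cells in the luminescence readout, no cutoff given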); conditions: DLD-1 viability, CellTiter-Glo luminescence; at 20 µM (top of the series)
# [10] = EMT-state selective cytotoxicity in co-culture – imaging, PC-3E GFP, TEM4-18 mCherry, primary screen (AID 1345086;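 active = compounds killing one labelled cell type while sparing the other, by normalised counts and ratio limits, not self-fluorescent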;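 as to all read-outs here: cells exposed to compound for 72 h before imaging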;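 as to red/green cell ratio (normalised): normalised mesenchymal count divided by normalised epithelial count so high means epithelial killing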); conditions: PC-3E GFP / TEM4-18 mCherry co-culture, imaging cell counts, at 1 µM; for red/green cell ratio (normalised): actives lie on both sides
# [11] = MELAS cybrid and Rieske KO viability enhancers – cell-based, MELAS cybrids, Rieske KO mouse fibroblasts, CellTiter-Glo, primary screen (AID 1508586;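 active = mean z-score across replicates of 1.96 or higher in either the MELAS or the Rieske mutant cell line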;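 also: z relative to plate mean and SD of compound and empty wells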); conditions: low glucose
# [12] = molecular target: NAD(+) hydrolase SARM1 (Homo sapiens) (UniProt Q6SZW1); assay: blocking NAD cleavage by SARM1 SAM-TIR – cell lysate, NAD-Glo luminescence (AID 1508614;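 active = compound whose remaining NAD level is above about 45 nM, limit read from the data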;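 also: higher remaining NAD means stronger inhibition of SARM1 NADase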); conditions: SAM-TIR HEK293T lysate NADase, at 1 µM, stronger effect = higher value
# [13] = galactose survival enhancers in mitochondrial complex I cybrids – cell-based, galactose medium, ATP luminescence, primary screen (AID 1645843); conditions: complex I mutant cybrid cells, 72 h, stronger effect = higher value;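 also: positive z means more ATP and so rescue of galactose-driven cybrid death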
# [14] = viability loss with induced miR-34 in A549 – imaging, A549 dox-inducible miR-34, nuclei and caspase counts, primary screen (AID 1347080;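 active = compounds whose cell count with miR-34 switched on is under 0.7 times the count with it off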); conditions: A549 miR-34 inducible, Hoechst nuclei count, 48 h
# [15] = tested on: Aerobactin synthetase IucA (Klebsiella pneumoniae hvKP1); assay: IucA enzyme inhibition, primary screen, biochemical, Spectrum library (AID 1346200; call rule not given here;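 also: 100% = wells without compound and 0% = wells lacking enzyme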); conditions: malachite green pyrophosphate, A620, at 8 µM, stronger effect = lower value
# [16] = molecular target: Mitogen-activated protein kinase 7 (Homo sapiens) (UniProt Q13164); assay: Gal4-ERK5 driven luciferase induction – cell-based, HTS, primary screen (AID 1508626;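 active = luciferase signal above three times the same-plate solvent-only control wells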;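 also: luciferase driven by Gal4-ERK5 fusion binding five Gal4 sites before minimal TATA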); conditions: HeLa Gal4-ERK5 transactivation, 18 h, at 5 µM, stronger effect = higher value
# [17] = measured here: epithelial PC-3E GFP cell survival
# [18] = measured here: mesenchymal TEM4-18 mCherry cell survival
# [19] = MELAS cybrid survival, CellTiter-Glo 48 h, stronger effect = higher value
# [20] = Rieske KO mouse fibroblast survival, CellTiter-Glo 72 h
# [21] = stronger effect = lower value, cell number ratio, induced over uninduced
# [22] = measured here: relative caspase fold change +Dox/-Dox
# [23] = measured here: total cells with miR-34 induction, stronger effect = lower value
# [24] = measured here: total cells without miR-34 induction
# Sequence of Mitogen-activated protein kinase 7 (Homo sapiens) (Q13164 whole entry, looked up, the tested form may be a part): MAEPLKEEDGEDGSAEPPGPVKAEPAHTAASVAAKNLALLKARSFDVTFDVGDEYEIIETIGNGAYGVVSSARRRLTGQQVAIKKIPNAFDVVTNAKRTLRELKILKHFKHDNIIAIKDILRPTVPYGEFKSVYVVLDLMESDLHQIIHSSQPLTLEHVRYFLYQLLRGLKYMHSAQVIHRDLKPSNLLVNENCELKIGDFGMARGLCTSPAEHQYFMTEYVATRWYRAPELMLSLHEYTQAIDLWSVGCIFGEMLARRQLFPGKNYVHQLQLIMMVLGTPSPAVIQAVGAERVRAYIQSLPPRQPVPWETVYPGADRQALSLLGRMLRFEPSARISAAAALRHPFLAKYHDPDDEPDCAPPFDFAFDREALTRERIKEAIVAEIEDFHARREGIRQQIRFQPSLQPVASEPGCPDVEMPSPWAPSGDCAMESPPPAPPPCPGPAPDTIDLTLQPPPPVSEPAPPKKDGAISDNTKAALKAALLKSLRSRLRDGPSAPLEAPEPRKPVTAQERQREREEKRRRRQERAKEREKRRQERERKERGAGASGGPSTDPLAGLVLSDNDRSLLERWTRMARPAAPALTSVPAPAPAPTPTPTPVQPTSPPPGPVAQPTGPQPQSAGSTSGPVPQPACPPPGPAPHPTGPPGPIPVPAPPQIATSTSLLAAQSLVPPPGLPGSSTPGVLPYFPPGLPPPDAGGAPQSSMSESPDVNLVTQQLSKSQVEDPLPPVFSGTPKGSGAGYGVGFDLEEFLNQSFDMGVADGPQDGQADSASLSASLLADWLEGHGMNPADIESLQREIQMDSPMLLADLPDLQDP
# Sequence of NAD(+) hydrolase SARM1 (Homo sapiens) (Q6SZW1 whole entry, looked up): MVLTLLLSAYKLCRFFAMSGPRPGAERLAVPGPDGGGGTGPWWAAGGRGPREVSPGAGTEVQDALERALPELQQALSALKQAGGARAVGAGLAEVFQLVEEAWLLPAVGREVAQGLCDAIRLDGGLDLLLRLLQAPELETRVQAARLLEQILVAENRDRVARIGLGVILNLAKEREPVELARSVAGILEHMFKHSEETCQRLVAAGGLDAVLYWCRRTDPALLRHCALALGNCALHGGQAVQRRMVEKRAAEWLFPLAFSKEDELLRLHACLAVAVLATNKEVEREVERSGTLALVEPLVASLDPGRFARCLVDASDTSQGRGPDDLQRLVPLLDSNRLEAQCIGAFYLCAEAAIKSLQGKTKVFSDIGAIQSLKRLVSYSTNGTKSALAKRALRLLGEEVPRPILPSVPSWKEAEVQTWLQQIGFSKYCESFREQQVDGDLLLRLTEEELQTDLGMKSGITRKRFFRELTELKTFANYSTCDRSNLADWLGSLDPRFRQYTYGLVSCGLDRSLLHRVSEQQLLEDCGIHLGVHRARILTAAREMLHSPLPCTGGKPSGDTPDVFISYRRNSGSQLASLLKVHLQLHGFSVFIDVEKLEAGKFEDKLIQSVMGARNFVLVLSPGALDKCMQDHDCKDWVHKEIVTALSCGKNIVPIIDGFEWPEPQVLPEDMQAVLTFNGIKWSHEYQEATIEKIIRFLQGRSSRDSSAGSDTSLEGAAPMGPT
structure (smiles),measurement,setting,value
CNCC(O)c1ccc(O)cc1 (stereo not drawn),parasite load remaining,[1],81.5% (inactive) and 59.8% (inactive)
same,viability,[1],69.8% and 68.9%
same,nuclear beta-catenin stimulation,[2]; at 10 µM,-0.1% (inactive)
same,nuclear beta-catenin stimulation,"[2]; stimulation, at 2 µM",-2.7%
same,insulin secretion stimulation,[3],0.25% (inactive)
same,viability decrease,[4],14.7% (inactive)
same,tube area decrease,[5],-15.1% (inactive)
same,GLP1 secretion stimulation,[6],0.1% (inactive)
same,inhibition of viability,[7],-4% (inactive)
same,viability decrease (inhibition),[8],-14.6% (inactive)
same,viability decrease (inhibition),[9],-3.7% (inactive)
same,red/green cell ratio (normalised),[10],1.1 (inactive)
same,normalised cell number,[10]; [17],0.84
same,normalised cell number,[10]; [18],0.92
same,z-score,[11]; [19],-0.35 (inactive) and -0.388 (inactive) and -0.264 (inactive)
same,z-score,[11]; [20],-0.247 and -0.0924 and -0.396
same,remaining NAD,[12],10 nM (inactive)
same,z-score,[13],0.82 (inactive) and 0.285 (inactive)
O=C(O)C(Cl)Cl,parasite load remaining,[1],106% (inactive)
same,viability,[1],113%
same,nuclear beta-catenin stimulation,[2]; at 10 µM,1.9% (inactive)
same,nuclear beta-catenin stimulation,"[2]; stimulation, at 2 µM",0%
same,insulin secretion stimulation,[3],-1.6% (inactive)
same,viability decrease,[4],-4.8% (inactive)
same,tube area decrease,[5],-7.2% (inactive)
same,GLP1 secretion stimulation,[6],-2% (inactive)
same,inhibition of viability,[7],-9.3% (inactive)
same,viability decrease (inhibition),[8],38.4% (inactive)
same,viability decrease (inhibition),[9],8.5% (inactive)
same,fold change,[14]; stronger effect = lower value,1.04 (inactive)
same,fold change,[14]; [21],0.958 (inactive)
same,fold change,[14]; [22],1.82 and 1.65
same,cell count,[14]; [23],10400 and 8960
same,cell count,[14]; [24],10100 and 9360
same,z-score,[13],0.605 (inactive) and 0.045 (inactive)
COc1cc(N)c(Cl)cc1C(=O)NC1CN2CCC1CC2 (stereo not drawn),parasite load remaining,[1],103% (inactive)
same,viability,[1],107%
same,nuclear beta-catenin stimulation,[2]; at 10 µM,-1.2% (inactive)
same,nuclear beta-catenin stimulation,"[2]; stimulation, at 2 µM",0%
same,insulin secretion stimulation,[3],3% (inactive)
same,viability decrease,[4],0.8% (inactive)
same,tube area decrease,[5],-1.2% (inactive)
same,GLP1 secretion stimulation,[6],6.7% (inactive)
same,inhibition of viability,[7],15.8% (inactive)
same,viability decrease (inhibition),[8],-5.8% (inactive)
same,viability decrease (inhibition),[9],1.7% (inactive)
same,fold change,[14]; stronger effect = lower value,0.946 (inactive)
same,fold change,[14]; [21],0.971 (inactive)
same,fold change,[14]; [22],1.7 and 0.526
same,cell count,[14]; [23],9370 and 10300
same,cell count,[14]; [24],9910 and 10600
same,z-score,[13],0.86 (inactive) and -0.355 (inactive)
C[N+]1(CCC(C(N)=O)(c2ccccc2)c2ccccc2)CCCCC1,parasite load remaining,[1],104% (inactive)
same,viability,[1],70.3%
same,nuclear beta-catenin stimulation,[2]; at 10 µM,0.3% (inactive)
same,nuclear beta-catenin stimulation,"[2]; stimulation, at 2 µM",0.3%
same,insulin secretion stimulation,[3],0.55% (inactive)
same,viability decrease,[4],13.5% (inactive)
same,tube area decrease,[5],-8.4% (inactive)
same,GLP1 secretion stimulation,[6],1.2% (inactive)
same,inhibition of viability,[7],-21.6% (inactive)
same,viability decrease (inhibition),[8],-9.7% (inactive)
same,viability decrease (inhibition),[9],-24.2% (inactive)
same,fold change,[14]; stronger effect = lower value,0.846 (inactive)
same,fold change,[14]; [22],2.2
same,cell count,[14]; [23],8180
same,cell count,[14]; [24],9670
same,z-score,[13],0.675 (inactive)
CN[C@@H]1C[C@@H](c2ccc(Cl)c(Cl)c2)c2ccccc21,parasite load remaining,[1],4.35% (inactive)
same,viability,[1],29.3%
same,nuclear beta-catenin stimulation,[2]; at 10 µM,63.1% (active)
same,nuclear beta-catenin stimulation,"[2]; stimulation, at 2 µM",1.4%
same,insulin secretion stimulation,[3],6.2% (inactive)
same,viability decrease,[4],99.9% (active)
same,tube area decrease,[5],108% (active)
same,GLP1 secretion stimulation,[6],-0.3% (inactive)
same,inhibition of viability,[7],100% (active)
same,viability decrease (inhibition),[8],103% (active)
same,viability decrease (inhibition),[9],102% (active)
same,fold change,[14]; stronger effect = lower value,0.889 (inactive) and 0.782 (inactive)
same,fold change,[14]; [22],0.588 and 1.76
same,cell count,[14]; [23],306 and 538
same,cell count,[14]; [24],344 and 689
same,z-score,[11]; [19],-1.52 (inactive)
same,z-score,[11]; [20],-1.03
same,z-score,[13],-1.29 (inactive) and -0.78 (inactive)
CCC(COC(=O)c1cc(OC)c(OC)c(OC)c1)(c1ccccc1)N(C)C (stereo not drawn),parasite load remaining,[1],36% (inactive)
same,viability,[1],62.6%
same,nuclear beta-catenin stimulation,[2]; at 10 µM,5.9% (inactive)
same,nuclear beta-catenin stimulation,"[2]; stimulation, at 2 µM",1.2%
same,insulin secretion stimulation,[3],2.2% (inactive)
same,viability decrease,[4],49% (inactive)
same,tube area decrease,[5],19.3% (inactive)
same,GLP1 secretion stimulation,[6],5.8% (inactive)
same,inhibition of viability,[7],64.3% (active)
same,viability decrease (inhibition),[8],22.7% (inactive)
same,viability decrease (inhibition),[9],20.6% (inactive)
same,red/green cell ratio (normalised),[10],1 (inactive)
same,normalised cell number,[10]; [17],1.04
same,normalised cell number,[10]; [18],1.04
same,activity remaining,[15],102% (inactive)
same,fold change,[14]; stronger effect = lower value,0.96 (inactive) and 0.993 (inactive)
same,fold change,[14]; [22],0.946 and 0.715
same,cell count,[14]; [23],9130 and 7380
same,cell count,[14]; [24],9520 and 7430
same,z-score,[11]; [19],-0.0948 (inactive) and -0.436 (inactive)
same,z-score,[11]; [20],-0.0807 and -0.229
same,remaining NAD,[12],10 nM (inactive)
same,luciferase signal,[16],28 AU (inactive)
same,z-score,[13],-1.25 (inactive)
CN(C)C(=O)Oc1cc(OC(=O)N(C)C)cc(C(O)CNC(C)(C)C)c1 (stereo not drawn),parasite load remaining,[1],140% (inactive) and 77.2% (inactive) and 45.2% (inactive)
same,viability,[1],97.8% and 75.7% and 103%
same,nuclear beta-catenin stimulation,[2]; at 10 µM,0.1% (inactive)
same,nuclear beta-catenin stimulation,"[2]; stimulation, at 2 µM",4.2%
same,insulin secretion stimulation,[3],0.9% (inactive)
same,viability decrease,[4],-5.7% (inactive)
same,tube area decrease,[5],-4% (inactive)
same,GLP1 secretion stimulation,[6],12.7% (inactive)
same,inhibition of viability,[7],-0.23% (inactive)
same,viability decrease (inhibition),[8],-17% (inactive)
same,viability decrease (inhibition),[9],-13% (inactive)
same,red/green cell ratio (normalised),[10],0.71 (inactive)
same,normalised cell number,[10]; [17],1.3
same,normalised cell number,[10]; [18],0.92
same,activity remaining,[15],118% (inactive)
same,fold change,[14]; stronger effect = lower value,0.804 (inactive) and 0.911 (inactive) and 0.913 (inactive)
same,fold change,[14]; [22],1.26 and 0.519 and 1.12
same,cell count,[14]; [23],8290 and 8600 and 10000
same,cell count,[14]; [24],10300 and 9440 and 11000
same,z-score,[11]; [19],-0.119 (inactive) and 0.142 (inactive) and -0.358 (inactive)
same,z-score,[11]; [20],-0.285 and -0.41 and -0.25
same,remaining NAD,[12],10 nM (inactive)
same,luciferase signal,[16],80 AU (inactive)
same,z-score,[13],0.805 (inactive)
CC(C)c1cccc(C(C)C)c1O,nuclear beta-catenin stimulation,[2]; at 10 µM,1.6% (inactive)
same,nuclear beta-catenin stimulation,"[2]; stimulation, at 2 µM",2.2%
same,insulin secretion stimulation,[3],0.6% (inactive)
same,viability decrease,[4],83.9% (active)
same,tube area decrease,[5],31% (inactive)
same,GLP1 secretion stimulation,[6],-1.8% (inactive)
same,inhibition of viability,[7],88.2% (active)
same,viability decrease (inhibition),[8],102% (active)
same,viability decrease (inhibition),[9],100% (active)
same,red/green cell ratio (normalised),[10],1.01 (inactive)
same,normalised cell number,[10]; [17],1.17
same,normalised cell number,[10]; [18],1.17
same,activity remaining,[15],114% (inactive)
same,z-score,[11]; [19],0.836 (inactive) and -0.252 (inactive)
same,z-score,[11]; [20],-0.371 and -1.34
same,remaining NAD,[12],10 nM (inactive)
same,luciferase signal,[16],40 AU (inactive)
same,z-score,[13],0.08 (inactive) and -0.35 (inactive) and 0.505 (inactive)
O=C(N/N=C/c1ccc([N+](=O)[O-])o1)c1cc([N+](=O)[O-])cc([N+](=O)[O-])c1O,nuclear beta-catenin stimulation,[2]; at 10 µM,0.7% (inactive)
same,nuclear beta-catenin stimulation,"[2]; stimulation, at 2 µM",1.8%
same,insulin secretion stimulation,[3],1.3% (inactive)
same,viability decrease,[4],79.6% (active)
same,tube area decrease,[5],-13.6% (inactive)
same,GLP1 secretion stimulation,[6],1% (inactive)
same,inhibition of viability,[7],29.8% (inactive)
same,viability decrease (inhibition),[8],25.2% (inactive)
same,viability decrease (inhibition),[9],4.8% (inactive)
same,red/green cell ratio (normalised),[10],1.05 (inactive)
same,normalised cell number,[10]; [17],1.03
same,normalised cell number,[10]; [18],1.08
same,fold change,[14]; stronger effect = lower value,0.946 (inactive)
same,fold change,[14]; [22],1.02
same,cell count,[14]; [23],8410
same,cell count,[14]; [24],8890
